# Measurements reported in PubChem BioAssay.
# Active and inactive are the calls of the source.
# Columns and labels:
# [1] = small molecules captured by biotinylated probe aFSTL3 – biochemical, small-molecule microarray, fluorescence 635/667, stem cell growth factor project, primary screen (AID 1064); details: higher = more signal;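 note: measures binding of the biotinylated anti-FSTL3 antibody to printed compounds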
# [2] = binders from COS7 lysate, DM2A8 probe, primary screen, torsin A project, cell lysate, small-molecule microarray, fluorescence 635/667 (AID 1065); details: higher = more signal, COS7 lysate expressing mutant human TOR1A
# [3] = small molecules captured by biotinylated probe aFGF2 – biochemical, small-molecule microarray, fluorescence 635/667, stem cell growth factor project, primary screen (AID 1067); details: higher = more signal;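 note: measures binding of biotinylated aFGF2 protein to printed compounds on slides; z-score merges feature fluorescence and signal-to-noise across triplicate slides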
# [4] = small molecules captured by biotinylated probe aFGF10 – biochemical, small-molecule microarray, fluorescence 635/667, stem cell growth factor project, primary screen (AID 1071); details: higher = more signal;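 note: score merges 667 nm spot intensity and signal to noise from triplicate slides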
# [5] = target: Neurogenic locus notch homolog protein 2 (Homo sapiens) (UniProt Q04721); experiment: small molecules binding Notch2 protein – biochemical, small-molecule microarray, 635 nm fluorescence, stem cell growth factors, primary screen (AID 1073); details: higher = more signal
# [6] = target: Pro-neuregulin-1, membrane-bound isoform (Homo sapiens) (UniProt Q02297); experiment: small molecules binding neuregulin-1 protein – biochemical, small-molecule microarray, fluorescence 635/667, psychiatric disease protein project, primary screen (AID 1075); details: NRG1 binding, 635 nm fluorescence, higher = more signal;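 note: score combines 667 nm spot fluorescence with signal to noise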
# [7] = test system: Neuregulin-1 EGF-like domain; experiment: small molecules binding NRG1 EGF domain – biochemical, small-molecule microarray, 635 nm fluorescence, primary screen (AID 1081); details: higher = more signal;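 note: binding of the protein to compounds printed on small-molecule microarray slides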
# [8] = FRG1 expression reporter modulators in myotubes – cell-based, C2C12 myotubes, firefly/Renilla luciferase, luminescence, FRG1 inhibition for FSHD, primary screen (AID 1084); details: FRG1 promoter luciferase, higher = more signal, called active from +8 up or from −8 down
# [9] = small molecules captured by biotinylated probe aFST – biochemical, small-molecule microarray, fluorescence 635/667, stem cell growth factor project, primary screen (AID 1086); details: higher = more signal;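 note: score merges 667 nm fluorescence with signal-to-noise of each printed compound spot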
# [10] = binders of probe aHhip on microarray, primary screen, stem cell growth factor project, biochemical, small-molecule microarray, fluorescence 635/667 (AID 1087); details: higher = more signal;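 note: score merges spot fluorescence at 667nm with spot signal to noise ratio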
# [11] = test system: PRMT1 (protein arginine N-methyltransferase 1); experiment: small molecules binding arginine methyltransferase PRMT1 – biochemical, small-molecule microarray, 635 nm fluorescence, primary screen (AID 1088); details: higher = more signal;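 note: binding of Prmt1 protein to compounds spotted on small-molecule microarray slides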
# [12] = growth effects on S. cerevisiae YJM789 – YJM789 clinical isolate, OD600, 24 h, basal, primary screen (AID 1089); details: higher = more signal, called active from +8 up or from −8 down;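 note: growth of clinical yeast isolate S. cerevisiae YJM 789 seeded 1000 cells per well; test concentration not given here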
# [13] = S. pombe growth modifiers, basal conditions – strain 972, OD600, 24 h, no modulator, primary screen (AID 1090);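 note: basal condition with compound alone and no growth modifier present; test concentration not given here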; details: S. pombe 972 growth, higher = more signal, called active from +8 up or from −8 down
# [14] = budding yeast growth modifiers under rapamycin – strain BY4716, OD600, 96 h, primary screen (AID 1091); note: test concentration not given here; details: S. cerevisiae BY4716 + rapamycin, higher = more signal, called active from +8 up or from −8 down
# [15] = target: Torsin-1A-interacting protein 2 (Homo sapiens) (UniProt Q8NFQ8); experiment: small molecules binding lysate-expressed LULL1 – cell lysate, human LULL1 lysate, 635/667 nm fluorescence, primary screen (AID 1092); details: small-molecule microarray, hLULL1 lysate binding, 635 nm fluorescence; higher = more signal;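 note: probe is lysate of COS7 cells overexpressing human LULL1; score merges per-feature 667 nm fluorescence with signal-to-noise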
# [16] = optical density change of DRC41 E. coli – strain DRC41, OD650, 24 h, E. coli filamentation project, primary screen (AID 1093);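 note: MC1000 strain lacking acrAB efflux and sulA so SOS filamentation is blocked; test concentration not given here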; details: E. coli DRC41 growth, higher = more signal, called active from +8 up or from −8 down
# [17] = probe aLefty2 binding to arrayed compounds – biochemical, biotinylated probe, 635/667 nm fluorescence, primary screen (AID 1094); details: small-molecule microarray, higher = more signal;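 note: score merges spot fluorescence near 667 nm with spot signal-to-noise ratio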
# [18] = test system: Noggin (protein binding on small-molecule microarray); experiment: small molecules binding Noggin protein – biochemical, 635/667 nm fluorescence, primary screen (AID 1095); details: 635 nm fluorescence, higher = more signal;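 note: score merges 667 nm feature fluorescence with signal to noise over triplicate slides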
# [19] = target: Neurogenic locus notch homolog protein 3 (Homo sapiens) (UniProt Q9UM47); experiment: small molecules binding NOTCH3 protein – biochemical, 635/667 nm fluorescence, primary screen (AID 1096); details: small-molecule microarray, 635 nm fluorescence, higher = more signal
# [20] = probe aEGFR binding to arrayed compounds – biochemical, biotinylated probe, 635/667 nm fluorescence, primary screen (AID 1097); details: small-molecule microarray, higher = more signal;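 note: probe is a biotinylated anti-EGFR antibody binding compounds printed on slides; score combines fluorescence near 667 nm and signal to noise of each spot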
# Chain of Pro-neuregulin-1, membrane-bound isoform (Homo sapiens) (Q02297 whole entry, looked up, the tested form may be a part, canonical isoform): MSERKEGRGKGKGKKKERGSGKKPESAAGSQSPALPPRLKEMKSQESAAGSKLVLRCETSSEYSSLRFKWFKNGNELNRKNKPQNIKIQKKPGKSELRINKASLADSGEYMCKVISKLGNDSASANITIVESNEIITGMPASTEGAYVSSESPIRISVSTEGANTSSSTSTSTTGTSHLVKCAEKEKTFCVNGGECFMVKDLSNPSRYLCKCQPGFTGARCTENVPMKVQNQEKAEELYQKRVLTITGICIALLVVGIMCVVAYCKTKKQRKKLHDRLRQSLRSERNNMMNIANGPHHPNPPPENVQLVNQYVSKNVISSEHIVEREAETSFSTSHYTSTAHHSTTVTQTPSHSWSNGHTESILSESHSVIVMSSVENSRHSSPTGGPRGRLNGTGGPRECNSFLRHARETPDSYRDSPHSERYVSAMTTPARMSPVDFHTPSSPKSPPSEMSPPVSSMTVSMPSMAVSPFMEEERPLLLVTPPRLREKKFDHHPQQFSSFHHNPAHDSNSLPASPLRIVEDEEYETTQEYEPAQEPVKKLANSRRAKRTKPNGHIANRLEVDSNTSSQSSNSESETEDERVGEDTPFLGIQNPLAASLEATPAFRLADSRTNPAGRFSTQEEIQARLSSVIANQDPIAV
# Chain of Torsin-1A-interacting protein 2 (Homo sapiens) (Q8NFQ8 whole entry, looked up): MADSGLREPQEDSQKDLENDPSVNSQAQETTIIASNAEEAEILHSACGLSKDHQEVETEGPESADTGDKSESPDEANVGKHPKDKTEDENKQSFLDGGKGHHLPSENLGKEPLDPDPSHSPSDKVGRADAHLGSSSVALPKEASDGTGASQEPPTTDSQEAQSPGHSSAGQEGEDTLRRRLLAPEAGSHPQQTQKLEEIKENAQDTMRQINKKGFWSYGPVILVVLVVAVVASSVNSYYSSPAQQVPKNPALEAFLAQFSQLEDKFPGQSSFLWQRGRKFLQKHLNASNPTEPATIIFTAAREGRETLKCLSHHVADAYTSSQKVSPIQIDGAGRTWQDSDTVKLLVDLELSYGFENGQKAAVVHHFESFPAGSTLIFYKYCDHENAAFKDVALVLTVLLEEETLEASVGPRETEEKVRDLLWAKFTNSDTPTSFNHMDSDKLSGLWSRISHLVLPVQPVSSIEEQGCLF
# Chain of Neurogenic locus notch homolog protein 3 (Homo sapiens) (Q9UM47 whole entry, looked up): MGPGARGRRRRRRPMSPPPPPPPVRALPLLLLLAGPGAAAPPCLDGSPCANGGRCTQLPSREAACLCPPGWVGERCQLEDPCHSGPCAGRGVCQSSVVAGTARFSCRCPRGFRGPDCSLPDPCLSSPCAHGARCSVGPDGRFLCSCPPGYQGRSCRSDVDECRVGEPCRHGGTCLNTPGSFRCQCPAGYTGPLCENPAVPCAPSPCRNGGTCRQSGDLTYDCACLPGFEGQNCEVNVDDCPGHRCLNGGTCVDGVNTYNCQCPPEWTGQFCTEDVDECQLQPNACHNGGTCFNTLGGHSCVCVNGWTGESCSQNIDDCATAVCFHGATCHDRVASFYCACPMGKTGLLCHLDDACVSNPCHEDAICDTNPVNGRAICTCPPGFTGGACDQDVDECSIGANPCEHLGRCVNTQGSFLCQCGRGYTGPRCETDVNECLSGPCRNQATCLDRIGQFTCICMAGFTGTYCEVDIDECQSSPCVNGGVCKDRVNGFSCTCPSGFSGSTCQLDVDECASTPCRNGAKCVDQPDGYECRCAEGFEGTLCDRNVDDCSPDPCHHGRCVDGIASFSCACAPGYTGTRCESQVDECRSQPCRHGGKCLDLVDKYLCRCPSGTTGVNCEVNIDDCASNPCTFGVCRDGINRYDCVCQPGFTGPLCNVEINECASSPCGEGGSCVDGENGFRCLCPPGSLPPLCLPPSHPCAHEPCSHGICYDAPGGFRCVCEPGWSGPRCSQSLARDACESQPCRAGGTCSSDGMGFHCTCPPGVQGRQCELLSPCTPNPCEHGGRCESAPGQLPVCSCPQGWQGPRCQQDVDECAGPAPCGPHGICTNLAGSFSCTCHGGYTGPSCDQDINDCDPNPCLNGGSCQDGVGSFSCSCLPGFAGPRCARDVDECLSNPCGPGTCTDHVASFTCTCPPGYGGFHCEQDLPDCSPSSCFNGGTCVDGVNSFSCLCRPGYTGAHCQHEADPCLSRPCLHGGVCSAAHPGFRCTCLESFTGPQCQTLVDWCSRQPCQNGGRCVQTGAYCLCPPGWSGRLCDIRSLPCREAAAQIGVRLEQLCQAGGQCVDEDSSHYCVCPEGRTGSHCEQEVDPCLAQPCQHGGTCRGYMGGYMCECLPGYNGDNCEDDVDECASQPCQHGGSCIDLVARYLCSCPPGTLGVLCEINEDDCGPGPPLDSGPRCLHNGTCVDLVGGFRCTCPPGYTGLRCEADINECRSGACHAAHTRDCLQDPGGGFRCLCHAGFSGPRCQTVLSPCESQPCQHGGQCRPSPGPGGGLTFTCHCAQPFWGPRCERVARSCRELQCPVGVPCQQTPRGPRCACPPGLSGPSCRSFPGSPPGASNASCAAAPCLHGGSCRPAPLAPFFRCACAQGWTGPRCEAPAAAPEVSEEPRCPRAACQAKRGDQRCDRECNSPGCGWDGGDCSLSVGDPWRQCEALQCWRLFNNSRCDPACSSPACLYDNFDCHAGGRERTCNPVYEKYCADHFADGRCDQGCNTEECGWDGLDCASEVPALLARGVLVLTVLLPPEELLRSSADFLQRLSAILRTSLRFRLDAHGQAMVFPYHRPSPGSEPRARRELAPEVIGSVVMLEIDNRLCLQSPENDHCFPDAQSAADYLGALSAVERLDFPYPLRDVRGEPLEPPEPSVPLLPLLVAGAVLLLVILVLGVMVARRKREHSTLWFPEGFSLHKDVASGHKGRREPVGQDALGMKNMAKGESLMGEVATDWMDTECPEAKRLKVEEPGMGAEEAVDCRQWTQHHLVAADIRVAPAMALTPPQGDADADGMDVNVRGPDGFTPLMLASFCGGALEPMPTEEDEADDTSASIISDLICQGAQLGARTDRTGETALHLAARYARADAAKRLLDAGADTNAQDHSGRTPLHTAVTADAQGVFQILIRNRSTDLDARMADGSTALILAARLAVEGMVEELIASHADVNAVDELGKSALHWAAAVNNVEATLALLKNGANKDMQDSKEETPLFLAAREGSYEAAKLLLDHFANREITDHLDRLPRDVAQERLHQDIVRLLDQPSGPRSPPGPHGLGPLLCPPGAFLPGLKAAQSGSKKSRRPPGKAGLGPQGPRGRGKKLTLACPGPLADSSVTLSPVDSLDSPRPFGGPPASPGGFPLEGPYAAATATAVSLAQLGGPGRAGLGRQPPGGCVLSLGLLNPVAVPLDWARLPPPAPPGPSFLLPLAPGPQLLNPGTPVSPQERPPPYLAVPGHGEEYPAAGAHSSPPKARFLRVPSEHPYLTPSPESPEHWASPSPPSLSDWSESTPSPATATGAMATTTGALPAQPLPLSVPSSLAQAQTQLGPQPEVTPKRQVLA
SMILES,composite z-score [1],composite z-score [2],composite z-score [3],composite z-score [4],composite z-score [5],composite z-score [6],composite z-score [7],z-score [8],composite z-score [9],composite z-score [10],composite z-score [11],z-score [12],z-score [13],z-score [14],composite z-score [15],z-score [16],composite z-score [17],composite z-score [18],composite z-score [19],composite z-score [20]
COC(=O)[C@@]1(Cc2ccc(F)cc2)[C@H]2c3cc(C(=O)N(C)C)n(CCN4CCOCC4)c3C[C@H]2CN1C(=O)c1ccccc1,0.59,-0.141,0.0141,0.58,1.63,1.51,0.654,1.56 (inactive),0.416,0.664,0.101,0.218 (inactive),0.323 (inactive),0.0727 (inactive),2.5,0.176 (inactive),0.246,-0.539,0.417,0.865
CCCCC(O)C1C=CC2C(=O)N(C)C(=O)C2N1Nc1ccccc1 (stereo not given),0.645,0.0873,-0.0778,0.435,0.762,1.76,1.25,1.63 (inactive),0.632,0.128,0.24,0.763 (inactive),0.555 (inactive),1.99 (inactive),3.13,-1.26 (inactive),-0.013,-0.649,0.51,-0.143
N[C@@H](Cc1ccccc1)Cn1cc(C2(O)CCCCC2)nn1,-0.337,0.543,-0.0718,-0.244,-0.232,0.138,-0.204,2.2 (inactive),1.27,0.0722,-0.235,-0.692 (inactive),-0.16 (inactive),-0.522 (inactive),0.205,-1.15 (inactive),-0.128,0.112,0.293,-0.14
COCCOC(=O)N1C(=O)[C@@]2(c3ccccc31)[C@H](C(=O)N1CCCCCCC1)[C@H]1C(=O)O[C@H](c3ccccc3)[C@H](c3ccccc3)N1[C@@H]2c1ccc(O)cc1,3.89,1.42,0.904,0.559,1.08,1.59,1.15,-1.43 (inactive),3.43,3.37,1.53,-1.37 (inactive),-0.268 (inactive),1.63 (inactive),4.37,1.39 (inactive),1.75,1.11,1.09,1.15
COC(=O)C1=CC(CCCO)=CC(C2CC2)N(Cc2cccc(OC(F)(F)F)c2)C=C1C(=O)OC (stereo not given),-0.207,-0.166,-0.0265,0.216,0.515,1.14,1.25,0.503 (inactive),0.497,-0.0645,1.13,-2.46 (inactive),-1.06 (inactive),-2.24 (inactive),2.82,-2.57 (inactive),0.0386,-0.273,0.749,-0.0353
CCc1cccc(NC(=O)O[C@H]2[C@H](OC(=O)Nc3ccc4c(c3)OCO4)[C@H](OC(=O)Nc3ccc4c(c3)OCO4)[C@@H](OC)O[C@@H]2CO)c1,0.0053,0.052,-0.0158,0.263,0.603,0.979,1.32,4.53 (inactive),0.318,-0.0645,1.55,1.5 (inactive),1.09 (inactive),7.36 (inactive),3.05,0.641 (inactive),0.0386,0.795,1.08,-0.13
C=CC[C@]1(C(=O)OC)N=C(c2ccc(OCCCO)cc2)O[C@H]1c1ccccc1N=[N+]=[N-],0.638,0.402,0.288,1.13,1.42,1.5,1.4,3.21 (inactive),1.03,0.33,1.54,-0.747 (inactive),-0.652 (inactive),1.35 (inactive),3.36,-0.225 (inactive),0.529,1.41,1.08,0.686
COc1ccc(NC(=O)O[C@H]2[C@H](OC(=O)Nc3ccc4c(c3)OCO4)[C@H](OC(=O)Nc3ccc4c(c3)OCO4)[C@@H](OC)O[C@@H]2CO)cc1,0.198,0.347,0.0519,0.739,0.302,0.978,0.905,3.53 (inactive),0.327,0.142,1.54,1.87 (inactive),1.41 (inactive),4.72 (inactive),2.96,0.212 (inactive),-0.121,-0.0137,0.569,-0.0922
NC(=O)[C@@]1(CCS(=O)(=O)c2ccccc2)COC(c2ccc(OCCCO)cc2)=N1,0.615,0.0735,0.0777,0.0833,0.963,1.78,0.832,-0.429 (inactive),0.194,-0.112,-0.617,-0.0133 (inactive),-0.213 (inactive),0.0084 (inactive),1.28,0.817 (inactive),0.158,-0.0167,-0.57,-0.0826
CC(C)C[C@@H]1NC(=O)[C@@H]2C[C@H](C(=O)O)[C@H](c3ccc(O)cc3)N2C1=O,-0.451,1.9,-0.121,0.338,0.529,0.833,1.23,-0.93 (inactive),0.186,0.0373,1.54,-1.45 (inactive),-1.34 (inactive),-0.42 (inactive),1.77,2.31 (inactive),-0.0433,1.02,1.09,0.0226
O=C1O[C@H](c2ccccc2)[C@H](c2ccccc2)N2[C@H]1[C@@H](C(=O)NC[C@H](O)c1ccccc1)[C@]1(C(=O)Nc3ccc(C#CCCO)cc31)[C@H]2c1ccccc1OCCO,-0.211,0.307,-0.141,0.453,0.253,1.25,1.34,-0.0302 (inactive),0.152,0.0505,1.54,1.14 (inactive),-2.23 (inactive),3.41 (inactive),2.22,1.19 (inactive),-0.0499,0.795,0.325,-0.139
COC(=O)[C@H](Cc1ccc(O)cc1)N1CC2=CCCC=C[C@@H]2[C@H]1[C@H](O)Cc1ccccc1,-0.565,-0.214,-0.124,0.288,0.35,0.166,0.324,-0.106 (inactive),0.166,-0.132,1.13,-0.662 (inactive),-2.3 (inactive),-1.03 (inactive),0.616,0.65 (inactive),-0.29,0.191,-0.0213,-0.112
C=C(COC)C(=O)CC[C@@H](OC(=O)c1cccnc1)c1cccc(OCCO)c1,0.0424,0.759,-0.0332,0.455,-0.0967,0.851,0.762,0.587 (inactive),0.532,-0.171,1.37,-0.686 (inactive),-1.14 (inactive),-0.632 (inactive),1.35,0.726 (inactive),0.0932,0.873,0.693,-0.0922
CCOC(=O)C1=C(C(=O)OCC)N(S(=O)(=O)CC[Si](C)(C)C)[C@H](c2ccccc2)CC1,0.208,0.0516,-0.0066,0.2,1.53,-0.0059,0.884,-2.55 (inactive),0.917,0.0623,1.03,0.807 (inactive),1.83 (inactive),1.85 (inactive),1.84,-0.219 (inactive),0.138,0.472,1.07,0.108
COC(=O)[C@@]1(Cc2ccc(OC)cc2)[C@H]2c3cc(C(=O)N4CCCC4)n(CCc4ccc(OC)c(Br)c4)c3C[C@H]2CN1C(=O)c1ccccc1,1.02,-0.116,0.159,0.929,1.04,2.17,1.44,1.25 (inactive),0.546,0.21,-1.11,0.0024 (inactive),0.111 (inactive),-0.751 (inactive),3.27,0.615 (inactive),0.153,-0.802,-0.0445,-0.0357
CCOC(=O)C[C@H]1[C@H](OC(=O)c2cc3ccccc3oc2=O)[C@@H](NC(=O)C2CCCCC2)c2cc(OCCCO)ccc2N1C(=O)Cc1ccc(OC)cc1,-0.0716,0.714,0.0066,0.65,0.54,0.052,0.72,0.198 (inactive),0.352,-0.201,0.466,0.248 (inactive),0.222 (inactive),-0.295 (inactive),0.727,-0.723 (inactive),0.0424,0.909,0.894,-0.0623
CCCCCN1CC=CC23O[C@@H]4C=CCOC(=O)[C@@H]4[C@H]2C(=O)N(CCCCCO)[C@@H]3C1=O (stereo not given in full),0.346,1.8,-0.113,-1.11,-1.26,-0.48,1.29,0.391 (inactive),-0.883,-0.261,0.421,-1.16 (inactive),0.249 (inactive),-1.02 (inactive),1.59,2.58 (inactive),-0.121,-0.361,0.103,-0.167
CC(C)C[C@@H]1NC(=O)[C@@]23C(=O)N[C@@H](Cc4ccccc4)C2[C@H](C)[C@@]2(C)O[C@H]2C3/C=C/C/C=C\CNC(=O)[C@@H](CC(C)C)NC1=O (stereo not given in full),-0.47,-0.0387,-0.0878,0.159,0.416,0.345,0.97,2.49 (inactive),0.355,-0.206,1.55,-0.652 (inactive),-17.9 (active),0.241 (inactive),2.16,-0.313 (inactive),-0.184,0.914,0.895,-0.0814
